From PubChem
A selection: hits, their analogues and other compounds. The true share with any hit is near 18%.
TDP1 cell noCPT: qHTS for Inhibitors of human tyrosyl-DNA phosphodiesterase 1 (TDP1): qHTS in cells in absence of CPT; DT40 Tdp1-/- hTDP1 cells, no CPT, ATP luminescence, 48 h; Potency, µM (top dose mostly 46.2 µM), hits mostly inhibitors; 420,000 tested, 15% active; AID 686978, 2013; note: nearly all actives have a fitted effect of over 55% in size
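Camptothecin absent (DMSO only). Human TDP1-complemented DT40 knockout cells, 400 cells/well, 37 °C for minimum 48 hr; ATP measured via CellTiter-Glo, 30 min dark incubation, luminescence.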
TDP1 cell CPT: growth inhibition of DT40 Tdp1-/-;hTDP1 cells with camptothecin (screen for TDP1 inhibitors); Potency, µM (doses to about 46.2 µM), usual class: inhibitors; chicken DT40 Tdp1-/-;hTDP1 cells + 20 nM CPT, ATP luminescence, 48 h; 420,000 tested, 12% active; note: nearly all actives have a fitted effect of over 55% in size
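Chicken DT40 Tdp1-/- cells complemented with human TDP1, 400 cells/well, exposed to compounds plus 20 nM camptothecin for at least 48 h at 37 C; viability read as ATP content by CellTiter-Glo luminescence.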
Six1-Eya2 inh: inhibitors of human Six1/Eya2 interaction | AlphaScreen GST-Six1/His-Eya2 binding, biochemical; stronger effect = lower value | activity change, % (test concentration not listed) | 360,000 tested, 0.56% active | AID 651725; in the data active = activity change below about -65%; inconclusive = mostly about -30% to -63%
Target sequence (O00167 whole entry, looked up): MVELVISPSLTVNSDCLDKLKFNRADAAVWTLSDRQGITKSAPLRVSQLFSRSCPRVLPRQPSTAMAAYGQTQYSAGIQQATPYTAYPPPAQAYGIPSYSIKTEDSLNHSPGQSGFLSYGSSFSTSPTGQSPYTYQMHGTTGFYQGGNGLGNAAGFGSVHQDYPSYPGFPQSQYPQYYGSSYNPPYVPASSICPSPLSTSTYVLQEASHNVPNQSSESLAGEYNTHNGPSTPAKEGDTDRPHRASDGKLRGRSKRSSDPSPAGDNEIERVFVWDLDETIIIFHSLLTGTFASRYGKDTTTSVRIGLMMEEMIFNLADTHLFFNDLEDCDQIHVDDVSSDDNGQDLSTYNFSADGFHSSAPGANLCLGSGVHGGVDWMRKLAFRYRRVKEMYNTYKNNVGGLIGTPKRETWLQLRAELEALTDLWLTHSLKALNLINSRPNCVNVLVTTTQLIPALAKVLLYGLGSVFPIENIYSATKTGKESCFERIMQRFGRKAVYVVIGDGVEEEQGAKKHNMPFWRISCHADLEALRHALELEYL
Target sequence (Q15475 whole entry, looked up): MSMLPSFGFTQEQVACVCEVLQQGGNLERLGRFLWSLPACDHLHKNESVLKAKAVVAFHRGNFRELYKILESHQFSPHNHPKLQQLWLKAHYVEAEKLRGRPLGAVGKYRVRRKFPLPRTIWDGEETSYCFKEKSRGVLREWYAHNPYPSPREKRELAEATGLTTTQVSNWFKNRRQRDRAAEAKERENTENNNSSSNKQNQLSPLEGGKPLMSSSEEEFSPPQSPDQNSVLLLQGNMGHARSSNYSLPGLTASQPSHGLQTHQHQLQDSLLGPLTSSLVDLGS
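AlphaScreen with GST-Six1 and His-Eya2 (5X mix: 250 nM and 500 nM), glutathione donor and nickel acceptor beads; buffer 50 mM Tris pH 8.0, 300 mM NaCl, 1 mM TCEP; 1 h at 37 C in the dark.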
IL1B secr inh: inhibitors of inflammasome signaling (IL-1 beta secretion); THP-1 LPS/ATP IL-1B secretion, AlphaLISA, 16 h; stronger effect = lower value; AID 743279; activity change, % at 57.5 µM; 360,000 tested, 4.7% active; in the data active = activity change below about -50%; inconclusive = mostly about -30% to -49%
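Secreted IL-1B measured by AlphaLISA bead assay after 16 h compound exposure of THP-1 cells; compounds (final up to 57.5 uM) added 1 h before LPS (250 ng/mL) and ATP (1.25 mM) stimulation; lower signal means less secretion.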
TDP1 block: inhibitors of human tyrosyl-DNA phosphodiesterase TDP1; Q9NUW8; recombinant TDP1, AlphaScreen DNA substrate cleavage; Potency, µM (doses to about 130 µM), usual class: inhibitors; 350,000 tested, 0.28% active; AID 485290; note: nearly all actives have a fitted effect of over 40% in size
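Enzyme-compound mixtures sat 15 min at room temperature, followed by a 5 min reaction with 15 nM final substrate and 10 min with AlphaScreen beads. Recombinant human Tdp1 was used at 1 nM final.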
CtBP-E1A blk: blocks the CtBP interaction with E1A | AlphaScreen GST-E1A/His-CtBP binding, 1536-well; stronger effect = lower value | 340,000 tested, 0.49% active | AID 651724 | activity change, % (no concentration beside the values); in the data active = activity change below about -65%; inconclusive = mostly about -30% to -63%
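Homogeneous bead-based format: GST-tagged E1A captured on glutathione donor beads, His-tagged CtBP on nickel acceptor beads; compounds precede bead addition by 2 h at 37 °C.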
Hits are given with their value. Unless noted, calls come from the whole dose curve; as a rule, active = well fitted curve in the direction sought with a large enough effect; inconclusive = small, poorly fitted or top-dose-only effect, or another doubt; inactive = no such curve, though single readings can be large; an effect the other way counts as inactive or inconclusive.

For O=C1NC[C@H](Cc2ccccc2)N(CC2CCN(CCc3ccc(-c4ccccc4)cc3)CC2)C1=O the results were TDP1 cell noCPT 16µM, TDP1 cell CPT 21µM, Six1-Eya2 inh inactive, IL1B secr inh -59 and CtBP-E1A blk inactive.
For Cc1ccc(NC(=O)CSc2nc3ccc(NC(=O)c4ccco4)cc3s2)c(C)c1 the results were TDP1 cell noCPT 7.31µM, TDP1 cell CPT 16.4µM and TDP1 block inactive.
Cc1ccc(S(=O)(=O)NCc2ccccc2)cc1C(=O)NC1CCC(C)CC1 (stereo unspecified) was read as TDP1 cell noCPT inconclusive, TDP1 cell CPT inconclusive, Six1-Eya2 inh inactive, IL1B secr inh inactive, TDP1 block inactive and CtBP-E1A blk inactive.
CCCCCCCCCCCCCCCC[n+]1ccc(C(N)=O)cc1 was read as TDP1 cell noCPT 2.9µM, TDP1 cell CPT 4.6µM, Six1-Eya2 inh inactive, IL1B secr inh -103, TDP1 block inactive and CtBP-E1A blk inactive.
COc1ccc(S(=O)(=O)NCC2CCCN(C(=O)c3cccnc3)C2)cc1 (stereo unspecified) was read as TDP1 cell noCPT inactive, TDP1 cell CPT inactive, Six1-Eya2 inh inactive, IL1B secr inh inactive, TDP1 block inactive and CtBP-E1A blk inactive.
For Cc1cccc(N2CCN(CC(=O)Nc3ccc(S(=O)(=O)N4CCOCC4)cc3)CC2)c1C the results were TDP1 cell noCPT 9.2µM, TDP1 cell CPT 15µM, Six1-Eya2 inh inactive, IL1B secr inh inactive, TDP1 block inactive and CtBP-E1A blk inactive.
`CCOc1ccc(C(NC(=O)c2ccco2)c2ccc(OC)c(OC)c2)cc1` (stereo unspecified) gave TDP1 cell noCPT inactive, TDP1 cell CPT inactive, Six1-Eya2 inh inactive, IL1B secr inh inactive, TDP1 block inactive and CtBP-E1A blk inactive.
Screening Cc1ccc(NC(=O)CNc2cccc(Br)c2)cc1S(=O)(=O)N1CCOCC1 returned TDP1 cell noCPT 16µM, TDP1 cell CPT inconclusive, Six1-Eya2 inh inactive, IL1B secr inh -52, TDP1 block inactive and CtBP-E1A blk inactive.
For COc1cc(OC)cc(C(=O)NCCOC23CC4CC(CC(C4)C2)C3)c1 the results were TDP1 cell noCPT inactive, TDP1 cell CPT inactive, Six1-Eya2 inh inactive, IL1B secr inh inconclusive, TDP1 block inactive and CtBP-E1A blk inactive.
`Cc1ccc(C)c(NC(=O)Cn2cc(C(=O)c3cccs3)c3ccccc32)c1` gave TDP1 cell noCPT 20.6µM, TDP1 cell CPT 18.4µM and TDP1 block inactive.
N=c1c2c(-c3ccccc3)c(-c3ccccc3)oc2ncn1CCCN1CCOCC1 was read as TDP1 cell noCPT 18µM, TDP1 cell CPT 21µM, Six1-Eya2 inh inactive, IL1B secr inh inconclusive, TDP1 block inactive and CtBP-E1A blk inactive.
Screening COc1cccc(/C=N/NC(=O)c2ccc(-c3ccccc3)cc2)c1O returned TDP1 cell noCPT 4.6µM, TDP1 cell CPT 5.2µM, Six1-Eya2 inh inactive, IL1B secr inh inactive, TDP1 block inactive and CtBP-E1A blk inactive.
For COc1ccc(Nc2cc(C)nc3ncnn23)c(OC)c1 the results were TDP1 cell noCPT inactive, TDP1 cell CPT inactive, Six1-Eya2 inh inactive, IL1B secr inh inactive, TDP1 block inactive and CtBP-E1A blk inactive.
For O=C(Nc1cccc([N+](=O)[O-])c1)Nc1cccc([N+](=O)[O-])c1 the results were TDP1 cell noCPT 2.91µM, TDP1 cell CPT 4.61µM, Six1-Eya2 inh inactive, IL1B secr inh -57.0, TDP1 block inactive and CtBP-E1A blk inactive.
`COc1ccc(C)cc1S(=O)(=O)N1CCN(c2cccc(Cl)c2)CC1` gave TDP1 cell noCPT inconclusive, TDP1 cell CPT 21µM and TDP1 block inactive.
`O=C1N[C@H]2CC=C[C@H]2N(Cc2cccs2)c2ccccc21` gave TDP1 cell noCPT inactive, TDP1 cell CPT inconclusive, Six1-Eya2 inh inactive, IL1B secr inh inactive and CtBP-E1A blk inactive.
Screening CCc1nc2ccc(C(=O)Nc3ccc4c(c3)OCC(=O)N4)cn2c1N(CC)CCOC returned TDP1 cell noCPT inconclusive, TDP1 cell CPT inconclusive, Six1-Eya2 inh inactive, IL1B secr inh inactive and CtBP-E1A blk inactive.
`CC1CCC(C(C)C)C(=O)C1` (stereo unspecified) gave TDP1 block inactive.
Screening Cc1cc(C)cc(NC(=O)N2CCC(NC(=O)c3ccccc3C)CC2)c1 returned TDP1 cell noCPT inactive, TDP1 cell CPT inactive, Six1-Eya2 inh inactive, IL1B secr inh inactive, TDP1 block inactive and CtBP-E1A blk inactive.
Screening Cc1ccc(CSCc2nnc(SCC(=O)N3CCN(c4ccccc4)CC3)n2C)cc1 returned TDP1 cell noCPT 16µM, TDP1 cell CPT inconclusive, Six1-Eya2 inh inactive, IL1B secr inh inconclusive, TDP1 block inactive and CtBP-E1A blk inactive.
For Cc1c(CCC(=O)NCCC(=O)O)c(=O)oc2cc3occ(-c4ccccc4)c3cc12 the results were TDP1 cell noCPT inactive, TDP1 cell CPT inactive, Six1-Eya2 inh inactive, IL1B secr inh inactive and CtBP-E1A blk inconclusive.
COc1ccc(CCC(=O)NCc2nc3cccnc3n2Cc2ccccc2)cc1 was read as TDP1 cell noCPT 16µM, TDP1 cell CPT inconclusive and TDP1 block inactive.
Screening Cc1nc2ccn(Cc3cccnc3)c(=O)c2cc1C(=O)N1CCN(c2ccccc2)CC1 returned TDP1 cell noCPT inactive, TDP1 cell CPT inactive and TDP1 block inactive.
`Cc1cc(C)c2c(=O)n(CC(=O)N3CCC(N4CCCCC4)CC3)sc2n1` gave TDP1 cell noCPT 15µM, TDP1 cell CPT 15µM, Six1-Eya2 inh inactive, IL1B secr inh inactive, TDP1 block inactive and CtBP-E1A blk inactive.
Screening CC(=O)Nc1ccc2nc(C)n(Cc3ccc(Cl)cc3)c(=O)c2c1 returned TDP1 cell noCPT inconclusive, TDP1 cell CPT inactive, Six1-Eya2 inh inactive, IL1B secr inh inactive, TDP1 block inactive and CtBP-E1A blk inactive.
For O=[N+]([O-])c1ccc(-c2ccc(/C=N/Nc3nc(N4CCCCC4)nc(N4CCCCC4)n3)o2)cc1 the results were TDP1 cell noCPT 20.6µM, TDP1 cell CPT inconclusive, Six1-Eya2 inh inactive, IL1B secr inh inactive, TDP1 block inactive and CtBP-E1A blk inactive.
COc1ccccc1C=Cc1ccnc2ccccc12 was read as TDP1 cell noCPT inconclusive, TDP1 cell CPT inconclusive, Six1-Eya2 inh inactive, IL1B secr inh -93 and CtBP-E1A blk inactive.
For COC(=O)CCC(=O)Nc1cc(OC)c(OC)cc1Cc1nccc2cc(OC)c(OC)cc12 the results were TDP1 cell noCPT inactive, TDP1 cell CPT inactive, Six1-Eya2 inh inactive, IL1B secr inh inactive and CtBP-E1A blk inactive.
O=[N+]([O-])c1cccc(C(=Nc2ccc(Cl)cc2)NO)c1 was read as TDP1 cell noCPT inconclusive, TDP1 cell CPT inconclusive, Six1-Eya2 inh inactive, IL1B secr inh inactive, TDP1 block inactive and CtBP-E1A blk inactive.
Screening Cc1ccc(NC(=O)C(C)OC(=O)c2ccc(NS(=O)(=O)c3ccc(F)c(F)c3)cc2)cc1 (stereo unspecified) returned TDP1 cell noCPT inconclusive, TDP1 cell CPT inconclusive, Six1-Eya2 inh inactive, IL1B secr inh inconclusive, TDP1 block inactive and CtBP-E1A blk inactive.
